In PubChem BioAssay AID777 (Sanford-Burnham Center for Chemical Genomics, 2007):
The whole screen tested about 96,000 compounds, of which about 19,000 (20%) were called active.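 Rule for the calls: active = blocking of liver enzyme CYP2C9 beyond about 50% at 5 µM (limit read from the data); inactive = the rest.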 Only a sample is shown. Residues, ends and D or L forms follow the SMILES beside them. *: point of attachment. Bz = O=C(c1ccccc1)*

Target: Cytochrome P450 2C9 (Homo sapiens) (UniProt P11712)
Sequence (P11712 whole entry, looked up): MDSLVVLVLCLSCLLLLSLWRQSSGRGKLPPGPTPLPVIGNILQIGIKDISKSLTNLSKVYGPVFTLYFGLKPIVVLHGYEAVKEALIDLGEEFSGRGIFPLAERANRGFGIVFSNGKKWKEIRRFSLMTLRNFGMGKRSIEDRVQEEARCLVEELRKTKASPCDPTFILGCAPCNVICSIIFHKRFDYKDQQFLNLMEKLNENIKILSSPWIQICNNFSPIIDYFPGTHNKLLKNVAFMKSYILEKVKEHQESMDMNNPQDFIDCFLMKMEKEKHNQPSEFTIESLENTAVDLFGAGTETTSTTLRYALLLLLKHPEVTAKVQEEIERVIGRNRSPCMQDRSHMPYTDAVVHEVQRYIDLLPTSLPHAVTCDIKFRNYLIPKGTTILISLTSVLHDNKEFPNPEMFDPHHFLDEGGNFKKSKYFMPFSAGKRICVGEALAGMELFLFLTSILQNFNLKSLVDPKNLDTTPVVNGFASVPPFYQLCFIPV
Test: blockers of cytochrome P450 2C9 activity – biochemical, luminescence, ADME assay, primary screen (AID 777)
Conditions: CYP2C9 Supersomes, luciferin-H conversion, at 5 µM, stronger effect = higher value

inhibition, active:
CCCCCCc1cc2cc(-c3nnc(-c4ccccc4)o3)c(=O)oc2cc1O 90.8%
COc1cc(C2C(C(=O)OCCC#N)=C(C)NC3=C2S(=O)(=O)c2ccccc23)cc(OC)c1OC (stereo not drawn) 50.9%
O=C1c2cccnc2C(Nc2ccc(S(=O)(=O)N3CCCCCC3)cc2)N1Cc1ccccc1 (stereo not drawn) 53.4%
CC(C)(C)NC(=O)c1cc(NC(=O)c2ccco2)cc(NC(=O)c2ccco2)c1 64.8%
O=C(CSc1nnc(-c2cccnc2)n1Cc1ccco1)c1ccc(Cl)c(Cl)c1 81.6%
CCSc1ccccc1C(=O)NCc1ccc(OC)cc1 53.8%
O=C(Nc1nncs1)c1ccccc1NS(=O)(=O)c1cccs1 76.4%
O=S(=O)(O)c1nc2ccccc2n1Cc1ccc(Cl)cc1Cl 74.7%
COCCN1C(=O)c2oc3c(C)cc(C)cc3c(=O)c2C1c1cccc(O)c1 (stereo not drawn) 98.6%
Cn1nc(C(F)(F)F)c(C(=O)Nc2cccc(C(F)(F)F)c2)c1SCc1ccc(Cl)cc1 97.5%
COc1cccc(-c2nc3cc(C)ccc3o2)c1 53.3%
Cc1ccc(NC(=S)N/N=C2/CCCc3c(C)cc(C)cc32)cc1 59.7%
O=C(c1cc(-c2cccc(O)c2)on1)N1CCc2ccccc2C1 55.8%
O=C(/C=C/c1ccccc1)N/C(=C/c1ccccc1)C(=O)Nc1ccccc1O 62.7%
O=C(CN1C(=O)CC(c2ccccc2)=Nc2ccccc21)NC1CCCCC1 52.3%
CCOc1ccc(S(=O)(=O)NCCSc2ccccc2)cc1 75.7%
CCN(CC)c1nc(-c2ccccc2)cc(C(F)(F)F)c1C#N 89.5%
CCOC(=O)c1cnc(SC)nc1Sc1ccc(Cl)cc1Cl 81.5%
COc1ccc(NCc2nnc(SCc3ccccc3)n2-c2ccc(OC)cc2)cc1 59.6%
CCCCCC(=O)Nc1ccc2oc(-c3ccncc3)nc2c1 75.3%
CCC(C)OC(=O)C(C)Oc1ccc(-c2ccccc2)cc1 (stereo not drawn) 79.9%

inhibition, inactive:
O=S1(=O)CC(NCc2ccccc2)C(Nc2ccc(Cl)cc2)C1 (stereo not drawn) 27.4%
CCCCCCC(=O)N(O)C1CC(=O)N(c2ccccc2)C1=O (stereo not drawn) -18.5%
O=c1cc(O)nc(SCc2ccccc2Cl)[nH]1 37%
O=C(Nc1cc(C(F)(F)F)ccc1Cl)c1cc2nc3c(c(C(F)(F)F)n2n1)CCCC3 -42.8%
CCc1nnc(NC(=O)CSc2nnc(-c3ccncc3)n2Cc2ccccc2)s1 26.1%
COc1cc(OC)cc(C(=O)NCCSCc2ccco2)c1 -1.5%
Cc1c(NC(=O)C(C)OC(=O)c2cc3c4ccccc4n(C)c3s2)c(=O)n(-c2ccccc2)n1C (stereo not drawn) -4.5%
Cn1c(C(=O)NCCN2CCc3ccccc3C2)cc2c(=O)[nH]c3ccccc3c21 20%
COc1cccc(CN2C(=O)CCC2(C)C(=O)NC2CCCCCC2)c1 (stereo not drawn) -58.7%
CCC(=O)Nc1nc2ccccc2n1Cc1ccccc1C -6.9%
CCOc1c(OC)cc(C2C(C#N)=C(N)Oc3n[nH]c(-c4ccncc4)c32)cc1OC (stereo not drawn) 20.1%
CCn1cc(C(=O)N/N=C(/C)c2ccc(F)cc2)c(=O)c2cc(F)c(N3CCCC3)cc21 5.7%
c1ccc(-c2ccnc3nc(-n4cccc4)nn23)cc1 6.8%
COCCN(C(=O)c1ccco1)c1nnc(-c2ccc(OC)cc2)s1 9%
Cc1cc(NC(=O)Cn2nc(C(F)(F)F)c3c2CCCC3)no1 14.9%
CCOC(=O)c1c(NC(=S)NC(=O)c2ccco2)sc2c1CCCC2 0.4%
O=C(Nc1ccc(S(=O)(=O)N2CCCCC2)cc1)c1cnccn1 23.2%
Cc1nc2nc[nH]n2c(=O)c1NC(=O)c1cccc(OCC(C)C)c1 7.2%
Cc1ccc(C(=O)COc2cccc(NC(=O)c3ccco3)c2)cc1 32.1%
CCOC(=O)Cn1c(=O)oc2cc(S(=O)(=O)N(C)Cc3ccco3)ccc21 28.8%
CC(C)c1nc2ccc(C(=O)O)cc2[nH]1 5.8%
COc1ccccc1NC(=O)CC(NCCN(C)C)C(=O)O (stereo not drawn) -1.4%
Cc1nc(-c2ccccc2)sc1-c1nc(-c2ccccc2)ncc1S(=O)(=O)c1ccccc1 37.8%
CC(=O)Nc1ccc(S(=O)(=O)N2CCN(C3CCCCCCC3)CC2)cc1 40.3%
CCOC(=O)CSc1nnc(CNC(=O)Cc2ccccc2)n1-c1ccccc1OC 8.6%
N#Cc1cccc(CSc2nnc(CCCO)n2-c2ccccc2)c1 11.5%
Cn1cccc1C(=O)Nc1nccs1 2.9%
O=C(Nc1ccccc1[N+](=O)[O-])C1C(c2ccccc2)=C1c1ccccc1 18.8%
CC(=O)Nc1ccccc1OC(=O)N1CCOCC1 -0.1%
CC1=CC(C)(C)NC(=S)N1c1ccccc1 13.8%
O=C(O)C1CCN(C(=O)OCc2ccccc2)CC1 5.6%
CC(=O)c1cc(-c2ccccc2)[nH]c1N1CCCC1 12.9%
Cc1sc2c(c1C)c(=O)n(-c1ccccc1)c1nncn21 -2.8%
COc1ccc(N2CCN(C(=O)CSc3nnc4ncccn34)CC2)cc1 18.5%
CCOC(=O)c1nnn(-c2nonc2-n2cccc2)c1CN1CCOCC1 16.6%
CCCCc1nc2ccccc2c(=O)n1NC(=O)c1c(O)c2cccc3c2n(c1=O)CC3 20.8%
Cc1cc(C(=O)CC#N)c(C)n1CC(F)(F)F 19.4%
Cn1cccc1Cc1nnc(SCC(=O)NCCc2ccccc2)n1-c1ccc(F)cc1 48.3%
Cn1c(SCC(=O)OC2CCCCC2)nnc1-c1ccc(S(=O)(=O)N2CCCC2)cc1 7.9%
O=S(=O)(c1ccc(Sc2nnc3ccccn23)nc1)N1CCOCC1 -4.9%
C=CCn1c(SCc2csc(C)n2)nc2scc(-c3ccc(C)o3)c2c1=O 48%
COc1ccc(OCC(=O)NNC(=O)c2ccc(-c3ccccc3)cc2)cc1 -3.2%
COc1ccc(-c2cc(C(F)(F)F)nc(S(C)(=O)=O)n2)cc1OC 4.2%
CNC(=O)c1ccc2nc(NC(C)=O)sc2c1 21.5%
O=C(NCCc1ccccc1)/C(=C\c1ccc([N+](=O)[O-])cc1)NC(=O)c1ccccc1 3.8%
CCCC(=O)N1c2ccc(-c3csc(N)n3)cc2CC1C (stereo not drawn) 34.6%
CCOc1ccc(NC(=O)CC2NCCNC2=O)cc1 (stereo not drawn) -7%
COCC(=O)Nc1ccc(Br)cc1 -12.9%
CCc1ccc2c(c1)cc(CN(C(=S)Nc1ccccc1Cl)C1CC1)c1nnnn12 -11.3%
CCOC(=O)c1nnn(-c2nonc2OC)c1-c1ccccc1 26.7%
CC(Oc1ccc(Cl)cc1)C(=O)Nc1ncccn1 (stereo not drawn) 0.9%
CN(CCCNC(=O)CN1C(=O)CC(C)(C)S(=O)(=O)c2ccccc21)C1CCCCC1 9.9%
Oc1ccc(CNc2ccccc2O)cc1 22.4%
Cc1nnc(SCC(=O)NCCOc2ccc(Cl)cc2)n1-c1ccccc1 37.2%
O=C(/C=C/c1ccco1)Nc1ccc(Oc2ccccc2)cc1 11.5%
COc1ccc(/C=C2/S/C(=N/N=C3\CC4CCC3(C)C4(C)C)NC2=O)cc1 (stereo not drawn) -0.8%
CCOc1cc(C(=O)Nc2ncccn2)cc(OCC)c1OCC 3.1%
CC1CCCCN1CC(=O)NCc1ccc2c(c1)OCO2 (stereo not drawn) -6.6%
CCCOc1ccc(CN(CCO)CCO)cc1C(=O)OC 10.6%
Cc1ccc2nc(NC3=NCN(CCc4ccccc4)CN3)nc(C)c2c1 -5.5%
COC(=O)C1=C(C)N=C2SC(C)C(=O)N2C1/C=C/c1ccccc1 (stereo not drawn) 48.6%
CCNC(=O)c1c(O)c2cccc3c2n(c1=O)CC3 10.3%
O=C(NC(Cc1ccccc1)C(=O)N1CCCC1C(=O)O)c1ccccc1 (stereo not drawn) (Bz-Phe-Pro-OH; configuration not given here) -5.7%
O=C(NCC1CCC(C(=O)O)CC1)OCc1ccccc1 (stereo not drawn) -10.5%
CCOC(=O)N1CCN(C(=O)CN(C2CCCCC2)S(C)(=O)=O)CC1 0.7%
Cc1nc(NC(=O)c2cccc(Cl)c2)sc1-c1csc(Nc2cccc(Cl)c2)n1 -17.4%
O=C(/C=C/Sc1ncn[nH]1)c1ccc(Cl)cc1 10.9%
CCOC(=O)c1c(NC(=O)c2ccc(N3CCOCC3)c([N+](=O)[O-])c2)sc(C)c1C 7.5%
CCN1C(=O)c2cccc3c(N)ccc1c23 7.7%
O=C(NCCC1=CCCCC1)C1CCN(Cc2cnn(-c3ccccc3)c2-n2cccc2)CC1 48.5%
Cc1cc(C)cc(OCC(=O)NNC(=O)c2cc3ccccc3oc2=O)c1 -15.8%
COc1cc(C2C(C(=O)c3ccc(C)o3)=C(O)C(=O)N2Cc2cccnc2)ccc1O (stereo not drawn) 19.4%
C=CCc1cccc2cc(C(=O)N3CCN(C(=O)OCC)CC3)c(=O)oc12 -112%
N#C/C=C1\Sc2ccccc2C(=O)N1CC(=O)N1CCN(S(=O)(=O)c2ccccc2)CC1 -15.4%
CCOC(=O)Cn1c(=O)oc2cc(S(=O)(=O)NCC3CCCO3)ccc21 (stereo not drawn) 11.7%
C1=C(N2CCOCC2)/C(=C/c2nc3ccccc3[nH]2)CC1 11.9%
O=C(NCc1ccccn1)c1cc2ccccc2oc1=O -26%
